A selection: hits, their analogues and other compounds. The true share with any hit is near 15%.
SARS PLpro yeast: blocks SARS-CoV papain-like protease in a yeast assay; S. cerevisiae expressing SARS-CoV PLpro, growth rescue; hit rate 0.19% among 330,000; Potency, µM (highest dose often 32.9 µM), without a hit: at the top dose activity, positive = growth rescue, hits mostly activators; calls by dose curve; also: potency is read from the fitted curve at half-maximal effect; 0% is about no effect; nearly all actives have a fitted effect of over 55% in size
HCMV inh: human cytomegalovirus inhibition | HFF cells, HCMV-luciferase reporter, 72 h; hits give low values | activity change, negative = inhibition, % at 57.5 µM | hit rate 4.5% among 410,000; in the data active = activity change below about -60%; inconclusive = no clear call, values can overlap the other calls; inactive = above about -39%; also: % is scaled to controls: 0 for no effect and ±100 for the full control effect
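Luciferase read-out from HCMV-luciferase-infected HFFs (MOI 1 PFU/cell) 72 h post infection at 37C; compounds added after 16 h cell attachment; activity normalized between buffer-only basal and Salinomycin (10uM) inhibitor controls.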
Sm TGR inh: inhibitors of Schistosoma mansoni thioredoxin glutathione reductase; Q962Y6; purified TGR, DTNB reduction, TNB absorbance 405 nm; Potency, µM (doses to about 114 µM), for the others: at the top dose activity change, negative = inhibition, actives largely listed as inhibitors; hit rate 3% among 360,000; AID 485364; also: potency is read from the fitted curve at half-maximal effect; % is scaled to controls: 0 for no effect and ±100 for the full control effect; nearly all actives have a fitted effect of over 60% in size
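Kinetic colorimetric format: TGR-catalysed, NADPH-driven DTNB reduction monitored via TNB absorbance. Enzyme dispensed at 20 nM; compound exposure 15 min at room temperature before reaction start.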
Pf growth 48h: P. falciparum growth inhibition at 48 hours (one generation); P. falciparum luciferase growth in erythrocytes, 48 h; Potency, µM (titrated, usually from 28.7 µM), inactives show at the top dose activity change, negative = inhibition, hits mostly inhibitors; hit rate 5.9% among 310,000; AID 504832; also: potency is read from the fitted curve at half-maximal effect; % is scaled to controls: 0 for no effect and ±100 for the full control effect
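In quantitative HTS format, infected erythrocytes bearing luciferase-reporter parasites were treated for a single generation at 37 C. Luminescence after adding detection reagent served as the growth measure.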
HCV inh: inhibitors of hepatitis C virus infection; Huh7.5.1 HCVcc-Cre infection, luciferase reporter, 44 h; Potency, µM (highest dose often 41.8 µM), for the others: top-dose activity change, negative = inhibition, usual class: inhibitors; hit rate 3.4% among 340,000; also: potency is read from the fitted curve at half-maximal effect; % is scaled to controls: 0 for no effect and ±100 for the full control effect
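Whole-lifecycle infectious HCVcc-Cre system; cells 1,000/well, compound then virus (~0.5 moi) added 4 h after plating, 44 h culture. Luciferase read 15 sec following 15 min substrate incubation, room temp.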
Pf growth 96h: P. falciparum growth inhibition at 96 hours; AID 504834; Potency, µM (series often up to 28.7 µM), for the others: top-dose activity change, negative = inhibition, most hits filed as inhibitors; P. falciparum luciferase reporter growth, 96 h; hit rate 6.9% among 320,000; also: potency is read from the fitted curve at half-maximal effect; % is scaled to controls: 0 for no effect and ±100 for the full control effect
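Two-generation exposure (96 h) targets delayed-death phenotype. Reporter parasites carrying integrated firefly luciferase, in red cells at 2% hematocrit and 0.05% parasitemia final, kept at 37 C, 5% CO2; luminescence loss indicates inhibition.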
HCV confirm: confirmation of hepatitis C virus inhibitors; AID 720575; shares compounds with HCV inh; Potency, µM (series often up to 41.8 µM), for the others: at the top dose activity, negative = inhibition, most hits filed as inhibitors; hit rate 78% among 640; HCVcc-Cre infectious virus cell assay, luciferase, inhibition; also: potency is read from the fitted curve at half-maximal effect; nearly all actives have a fitted effect of over 80% in size
HCV host tox: toxic to HCV host cells, flagging false HCV inhibitors; shares compounds with HCV inh; HCV host cell line cytotoxicity counterscreen; Potency, µM (titrated, usually from 41.8 µM), inactives show top-dose activity change, negative = cytotoxicity, usual class: inhibitors; hit rate 22% among 640; AID 720576;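 also: potency is read from the fitted curve at half-maximal effect; 44 h compound exposure; % is scaled to controls: 0 for no effect and ±100 for the full control effect; nearly all actives have a fitted effect of over 55% in size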
* marks the source's active call; other numbers are inactive results; ? = inconclusive; nt = no result given; [ ] = dose if it differs, or a comment. Unless noted, calls follow the shape of the dose curve; as a rule, active = well fitted curve in the direction sought with a large enough effect; inconclusive = small, poorly fitted or top-dose-only effect, or another doubt; inactive = no such curve, though single readings can be large; an effect the other way counts as inactive or inconclusive.

SMILES	SARS PLpro yeast	HCMV inh	Sm TGR inh	Pf growth 48h	HCV inh	Pf growth 96h	HCV confirm	HCV host tox
Cc1cc(C(=O)N/N=C/c2ccc(O)c(O)c2O)c(C)n1-c1ccccc1	14%	?	40µM*	12µM*	5.6µM*	1%	13µM*	?
CCOc1ccc(C(=O)Nc2nnc(S(=O)(=O)Nc3ccccc3)s2)cc1	nt	39	2%	nt	nt	nt	nt	nt
CCC1CN(C(=O)C2CCN(S(=O)(=O)c3c(C)noc3/C=C/c3ccccc3F)CC2)c2cc(Cl)ccc2O1 (configuration not stated)	nt	-2	1%	nt	nt	nt	nt	nt
COc1cccc(OC)c1C(=O)NC(=O)Nc1c(F)cc(F)cc1F	-1%	-5	12%	?	11%	?	nt	nt
CCc1ccc(OCC(O)CN2CCC(CN3C(=O)c4cccc5cccc(c45)C3=O)CC2)cc1 (configuration not stated)	-7%	20	-6%	-9%	6.3µM*	?	7µM*	14µM*
Cc1cccc2cc(C#N)c(NCCCNS(=O)(=O)c3ccc(Cl)cc3)nc12	-2%	-67*	6%	0%	8.9µM*	-24%	14µM*	?
CC(C)C(=O)N1CCC1(C)C(=O)Nc1ccc(-n2cncn2)cc1 (configuration not stated)	nt	17	nt	nt	nt	nt	nt	nt
O=C(Nc1nc2c(s1)COc1ccccc1-2)c1cccs1	3%	93	-13%	nt	-15%	?	nt	nt
O=C(Nc1cccc2nsnc12)c1cc2c(cc1Cl)Sc1nccn1S2(=O)=O	nt	-8	nt	nt	9%	nt	nt	nt
Cc1ccc(C)c(N2N=C(C(=O)OCC(=O)N(C)c3ccccc3)CCC2=O)c1	-5%	-13	-1%	?	30%	16%	nt	nt
O=C(/C=C\c1ccc2c(c1)OCO2)Nc1c2c(nn1-c1ccc(Cl)cc1)CSC2	-21%	6	-15%	?	?	10µM*	13µM*	13%
COc1ccc(C(=O)CSc2nc(-c3ccccn3)nc(C)c2Cl)cc1	5%	?	-8%	?	4.5µM*	?	22µM*	4.4µM*
CCOc1ccc(CCNc2nc3c(c(=O)n(C)c(=O)n3C)n2CC)cc1OCC	0%	-97*	-4%	12%	5.6µM*	-9%	6.3µM*	14µM*
COc1cc(OC)cc(C(=O)Nc2nc(-c3ccccc3)c(-c3ccccc3)o2)c1	-6%	?	-10%	?	7.1µM*	?	13µM*	9%
CCC(=O)Nc1cc2c(cc1C(=O)CC)OCCO2	-2%	28	-3%	nt	5.6µM*	9%	13µM*	20%
CCc1ccc(NC(=O)N(C2CCCCC2)C(C)c2cccnc2)cc1 (configuration not stated)	3%	33	0%	nt	13%	43%	nt	nt
Cc1c(C(=O)OCC(=O)N(C)CC(=O)Nc2ccc(F)cc2)oc2ccccc12	3%	-21	-13%	-21%	?	-19%	nt	nt
CC(=O)Nc1cccc(Nc2cc3c(cn2)cc(-c2cnn(C)c2)n3Cc2ccccc2)c1	nt	-32	nt	nt	nt	nt	nt	nt
CC(C)n1c(NCCc2ccccc2)nc2c1c(=O)n(C)c(=O)n2C	1%	-87*	-14%	-12%	?	-15%	7.9µM*	?
COC(=O)CN1C(=O)C(C)(C)c2cc(S(=O)(=O)Nc3ccc(Br)cc3F)ccc21	nt	-13	-2%	nt	nt	nt	nt	nt
c1ccc(-c2cccc(-c3ccccn3)n2)nc1	-37%	-101*	13%	1.5µM*	5.6µM*	40%	3.5µM*	3.5µM*

Compound activity (PubChem)
